Measurements published in paper PMC5540273 (PLoS ONE, 2017).
Where two headings read alike, the source gives them in different places.

Assays:
Conditions in all cases: n = 1
TTK = tested on: TTK
TXK = tested on: TXK
[1] = tested on: TYK2(JH1domain-catalytic)
[2] = tested on: TYK2(JH2domain-pseudokinase)
TYRO3 = tested on: TYRO3
ULK1 = tested on: ULK1
ULK2 = tested on: ULK2
ULK3 = tested on: ULK3
VEGFR2 = tested on: T1, VEGFR2
T1 construct: gene KDR

VPS34 = tested on: T2, VPS34
T2 construct: gene PIK3C3

VRK2 = tested on: VRK2
WEE1 = tested on: WEE1
WEE2 = tested on: WEE2
WNK1 = tested on: WNK1
WNK2 = tested on: WNK2
WNK3 = tested on: WNK3
WNK4 = tested on: WNK4
YANK1 = tested on: T3, YANK1
T3 construct: gene STK32A

YANK2 = tested on: T4, YANK2
T4 construct: gene STK32B

YANK3 = tested on: T5, YANK3
T5 construct: gene STK32C

[3] = concentration: 1 μM, replicates: in singlicate
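Also: KINOMEscan kinase panel screen.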

Cc1ccccc1-n1cnc2c(N)ncnc21 [SKF-97510]
%Inh (TTK; [3]): 0%
%Inh (TXK; [3]): 0%
%Inh [1, 3]: 0%
%Inh [2, 3]: 0%
%Inh (TYRO3; [3]): 25%
%Inh (ULK1; [3]): 0%
%Inh (ULK2; [3]): 0%
%Inh (ULK3; [3]): 0%
%Inh (VEGFR2; [3]): 0%
%Inh (VPS34; [3]): 0%
%Inh (VRK2; [3]): 0%
%Inh (WEE1; [3]): 1%
%Inh (WEE2; [3]): 0%
%Inh (WNK1; [3]): 0%
%Inh (WNK2; [3]): 0%
%Inh (WNK3; [3]): 0%
%Inh (WNK4; [3]): 0%
%Inh (YANK1; [3]): 0%
%Inh (YANK2; [3]): 0%
%Inh (YANK3; [3]): 0%

Cn1ccc2ncnc(Oc3ccc(NC(=O)Nc4ccccc4)cc3)c21
%Inh (TTK; [3]): 0%
%Inh (TXK; [3]): 1%
%Inh [1, 3]: 0%
%Inh [2, 3]: 0%
%Inh (TYRO3; [3]): 0%
%Inh (ULK1; [3]): 0%
%Inh (ULK2; [3]): 0%
%Inh (ULK3; [3]): 3%
%Inh (VEGFR2; [3]): 97.8%
%Inh (VPS34; [3]): 0%
%Inh (VRK2; [3]): 0%
%Inh (WEE1; [3]): 0%
%Inh (WEE2; [3]): 0%
%Inh (WNK1; [3]): 0%
%Inh (WNK2; [3]): 0%
%Inh (WNK3; [3]): 0%
%Inh (WNK4; [3]): 1%
%Inh (YANK1; [3]): 17%
%Inh (YANK2; [3]): 0%
%Inh (YANK3; [3]): 0%

COC(=O)c1c(-c2ccccc2)c2cc(OC)ccc2c(=O)n1Cc1ccccc1
%Inh (TTK; [3]): 14%
%Inh (TXK; [3]): 12%
%Inh [1, 3]: 7%
%Inh [2, 3]: 0%
%Inh (TYRO3; [3]): 0%
%Inh (ULK1; [3]): 1%
%Inh (ULK2; [3]): 0%
%Inh (ULK3; [3]): 0%
%Inh (VEGFR2; [3]): 7%
%Inh (VPS34; [3]): 0%
%Inh (VRK2; [3]): 0%
%Inh (WEE1; [3]): 0%
%Inh (WEE2; [3]): 9%
%Inh (WNK1; [3]): 0%
%Inh (WNK2; [3]): 0%
%Inh (WNK3; [3]): 0%
%Inh (WNK4; [3]): 0%
%Inh (YANK1; [3]): 0%
%Inh (YANK2; [3]): 4%
%Inh (YANK3; [3]): 0%

CN(C)CCN(C)C(=O)c1cc(-c2ccncc2)c(-c2ccc(Cl)c(O)c2)o1.Cl.Cl [SB-710397]
%Inh (TTK; [3]): 0%
%Inh (TXK; [3]): 4%
%Inh [1, 3]: 43%
%Inh [2, 3]: 45%
%Inh (TYRO3; [3]): 0%
%Inh (ULK1; [3]): 13%
%Inh (ULK2; [3]): 0%
%Inh (ULK3; [3]): 9%
%Inh (VEGFR2; [3]): 0%
%Inh (VPS34; [3]): 0%
%Inh (VRK2; [3]): 24%
%Inh (WEE1; [3]): 0%
%Inh (WEE2; [3]): 5%
%Inh (WNK1; [3]): 15%
%Inh (WNK2; [3]): 0%
%Inh (WNK3; [3]): 38%
%Inh (WNK4; [3]): 47%
%Inh (YANK1; [3]): 49%
%Inh (YANK2; [3]): 71%
%Inh (YANK3; [3]): 35%

Cc1ccc(NC(=O)Nc2cc(C(C)(C)C)nn2-c2ccccc2)cc1 [GSK1014915]
%Inh (TTK; [3]): 4%
%Inh (TXK; [3]): 0%
%Inh [1, 3]: 25%
%Inh [2, 3]: 4%
%Inh (TYRO3; [3]): 7%
%Inh (ULK1; [3]): 17%
%Inh (ULK2; [3]): 0%
%Inh (ULK3; [3]): 13%
%Inh (VEGFR2; [3]): 6%
%Inh (VPS34; [3]): 0%
%Inh (VRK2; [3]): 0%
%Inh (WEE1; [3]): 0%
%Inh (WEE2; [3]): 7%
%Inh (WNK1; [3]): 9%
%Inh (WNK2; [3]): 0%
%Inh (WNK3; [3]): 13%
%Inh (WNK4; [3]): 25%
%Inh (YANK1; [3]): 13%
%Inh (YANK2; [3]): 5%
%Inh (YANK3; [3]): 7%

CN1C(=O)C(Nc2ccc(Cl)c(C(=O)O)c2)=C(c2ccc(Cl)cc2)C1=O [SB-404290]
%Inh (TTK; [3]): 22%
%Inh (TXK; [3]): 0%
%Inh [1, 3]: 0%
%Inh [2, 3]: 0%
%Inh (TYRO3; [3]): 0%
%Inh (ULK1; [3]): 2%
%Inh (ULK2; [3]): 2%
%Inh (ULK3; [3]): 24%
%Inh (VEGFR2; [3]): 6%
%Inh (VPS34; [3]): 28%
%Inh (VRK2; [3]): 0%
%Inh (WEE1; [3]): 0%
%Inh (WEE2; [3]): 21%
%Inh (WNK1; [3]): 0%
%Inh (WNK2; [3]): 0%
%Inh (WNK3; [3]): 5%
%Inh (WNK4; [3]): 16%
%Inh (YANK1; [3]): 0%
%Inh (YANK2; [3]): 0%
%Inh (YANK3; [3]): 0%

Cl.c1ccc(-c2n[nH]cc2-c2ccnc(-c3ccc(CN4CCOCC4)cc3)c2)nc1 [GW776245]
%Inh (TTK; [3]): 31%
%Inh (TXK; [3]): 7%
%Inh [1, 3]: 0%
%Inh [2, 3]: 0%
%Inh (TYRO3; [3]): 0%
%Inh (ULK1; [3]): 0%
%Inh (ULK2; [3]): 0%
%Inh (ULK3; [3]): 20%
%Inh (VEGFR2; [3]): 0%
%Inh (VPS34; [3]): 0%
%Inh (VRK2; [3]): 0%
%Inh (WEE1; [3]): 16%
%Inh (WEE2; [3]): 0%
%Inh (WNK1; [3]): 0%
%Inh (WNK2; [3]): 0%
%Inh (WNK3; [3]): 0%
%Inh (WNK4; [3]): 0%
%Inh (YANK1; [3]): 0%
%Inh (YANK2; [3]): 0%
%Inh (YANK3; [3]): 0%

COc1ccc2nc(-c3cccc(C)n3)nc(Nc3ccncc3)c2c1 [GSK204919]
%Inh (TTK; [3]): 0%
%Inh (TXK; [3]): 9%
%Inh [1, 3]: 10%
%Inh [2, 3]: 82%
%Inh (TYRO3; [3]): 4%
%Inh (ULK1; [3]): 4%
%Inh (ULK2; [3]): 0%
%Inh (ULK3; [3]): 2%
%Inh (VEGFR2; [3]): 0%
%Inh (VPS34; [3]): 0%
%Inh (VRK2; [3]): 33%
%Inh (WEE1; [3]): 0%
%Inh (WEE2; [3]): 2%
%Inh (WNK1; [3]): 5%
%Inh (WNK2; [3]): 3%
%Inh (WNK3; [3]): 8%
%Inh (WNK4; [3]): 9%
%Inh (YANK1; [3]): 19%
%Inh (YANK2; [3]): 2%
%Inh (YANK3; [3]): 18%

COc1ccc(CNC(=O)NC2CCN(c3ccnc(Nc4cc(OC)c(OC)c(OC)c4)n3)C2)cc1 (stereo not shown) [GSK1379748]
%Inh (TTK; [3]): 0%
%Inh (TXK; [3]): 8%
%Inh [1, 3]: 48%
%Inh [2, 3]: 31%
%Inh (TYRO3; [3]): 0%
%Inh (ULK1; [3]): 0%
%Inh (ULK2; [3]): 0%
%Inh (ULK3; [3]): 86%
%Inh (VEGFR2; [3]): 4%
%Inh (VPS34; [3]): 7%
%Inh (VRK2; [3]): 14%
%Inh (WEE1; [3]): 5%
%Inh (WEE2; [3]): 0%
%Inh (WNK1; [3]): 7%
%Inh (WNK2; [3]): 30%
%Inh (WNK3; [3]): 30%
%Inh (WNK4; [3]): 52%
%Inh (YANK1; [3]): 0%
%Inh (YANK2; [3]): 0%
%Inh (YANK3; [3]): 0%

Clc1cc(Cl)cc(Nc2ccnc(Nc3cc(Cl)cc(Cl)c3)n2)c1 [GSK175726]
%Inh (TTK; [3]): 0%
%Inh (TXK; [3]): 0%
%Inh [1, 3]: 0%
%Inh [2, 3]: 0%
%Inh (TYRO3; [3]): 0%
%Inh (ULK1; [3]): 0%
%Inh (ULK2; [3]): 0%
%Inh (ULK3; [3]): 0%
%Inh (VEGFR2; [3]): 12%
%Inh (VPS34; [3]): 0%
%Inh (VRK2; [3]): 6%
%Inh (WEE1; [3]): 6%
%Inh (WEE2; [3]): 0%
%Inh (WNK1; [3]): 0%
%Inh (WNK2; [3]): 0%
%Inh (WNK3; [3]): 22%
%Inh (WNK4; [3]): 32%
%Inh (YANK1; [3]): 0%
%Inh (YANK2; [3]): 0%
%Inh (YANK3; [3]): 14%

Cc1ccc(NC(=O)Nc2cccc(C(F)(F)F)c2)cc1 [GSK955403]
%Inh (TTK; 1 µM): 19%
%Inh (TXK; 1 µM): 38%
%Inh ([1]; 1 µM): 24%
%Inh ([2]; 1 µM): 0%
%Inh (TYRO3; 1 µM): 16%
%Inh (ULK1; 1 µM): 0%
%Inh (ULK2; 1 µM): 6%
%Inh (ULK3; 1 µM): 0%
%Inh (VEGFR2; 1 µM): 0%
%Inh (VPS34; 1 µM): 0%
%Inh (VRK2; 1 µM): 0%
%Inh (WEE1; 1 µM): 3%
%Inh (WEE2; 1 µM): 0%
%Inh (WNK1; 1 µM): 0%
%Inh (WNK2; 1 µM): 0%
%Inh (WNK3; 1 µM): 0%
%Inh (WNK4; 1 µM): 0%
%Inh (YANK1; 1 µM): 0%
%Inh (YANK2; 1 µM): 0%
%Inh (YANK3; 1 µM): 0%
